Screens from PubChem.
Tau filament bind: tau filament binding | P10636 | recombinant tau filaments, thioflavin S fluorescence, 15 h; filaments grown with octadecylsulfate alongside compound | Potency, µM (series often up to 57.1 µM), inactives show at the top dose activity change, negative = inhibition | 2% of 71,000 active | AID 596;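 note: % is set by controls: 0 for no effect and ±100 for the full control effect; actives lower thioflavin S fluorescence by blocking filaments or displacing dye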
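Quantitative HTS: thioflavine S signal from ODS-induced tau filaments, excited at 450 nm, emission 510 nm. Conditions: 1 uM tau, 30 uM ODS, 15 h at 37 C, pH 7.4.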
ERK AVP block: inhibitors of vasopressin-stimulated ERK signaling pathway; AID 995; Potency, µM (series often up to 57.5 µM), for inactives: at the highest dose activity, negative = inhibition, actives largely listed as inhibitors; 0.99% of 72,000 active; HEK293-V1b, vasopressin-stimulated pERK AlphaScreen; note: % is set by controls: 0 for no effect and ±100 for the full control effect; nearly all actives have a fitted effect of over 55% in size
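V1b-HEK293 cells; cpd 30 min 37C; 25 nM vasopressin 5 min; lyse 10 min; AlphaScreen beads 5 hr RT. Normalized to DMSO basal and 25 nM vasopressin; AC50 by Hill fit.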
TSHR agonist: activates the human thyroid stimulating hormone receptor; P16473; HEK293-CNG-TSHR cells (CNG channel as cAMP sensor), membrane potential dye, cAMP; Potency, µM (top dose mostly 57.1 µM), inactives show at the top dose activation, usual class: activators; 0.48% of 73,000 active; AID 926; active = well fitted activation curve with a large enough effect in the main read-out, with a control signal flat, not every such curve was filed as active; inconclusive = small, poorly fitted or top-dose-only effect, or a change in a side signal; inactive = no such curve, though single readings can be large or run the other way; % of control where 0% means no effect;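 note: the control signal comes from parental cells without the receptor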
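cAMP rise detected as CNG-channel membrane depolarization by fluorescent dye (emission 590 nm), 30 min after compound, following 60 min dye loading containing 100 uM RO 20-1724 at room temperature. Cells: TSHR/CNG HEK 293, with parental CNG HEK 293 as control.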
CRE Fsk mod: modulators of forskolin-stimulated CRE signaling in CHO cells; Potency, µM (highest dose often 38.2 µM), for the others: at the top dose activity change, negative = inhibition, actives largely listed as activators; AID 662; 2.5% of 71,000 active; CHO CRE-bla reporter (cAMP response element driving beta-lactamase), forskolin EC10, beta-lactamase ratio; active = well fitted activation curve with a large enough effect in the signal ratio, with a control signal flat, not every such curve was filed as active; inconclusive = small, poorly fitted or top-dose-only effect, or effect the other way, or a change in a side signal; the % refers to the signal ratio; note: % of control where 0% means no effect
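Cells were plated overnight at 37 °C, exposed to compound titrations plus EC10 NKH 477 for 3 h, then given CCF4 dye for 2 h at room temperature. Blue/green (460/530 nm) ratio was converted to %Activity and AC50 values calculated.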
HEK293 cAMP ctrl: raises cAMP in parental HEK293 cells, TSHR agonist counter-screen. parental HEK293 CNG cAMP sensor, membrane potential fluorescence. Potency, µM (doses to about 57.1 µM), for the others: top-dose activation, most hits filed as activators. 2.5% of 73,000 active. AID 938; note: % of control where 0% means no effect; nearly all actives have a fitted effect of over 55% in size
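Counterscreen for endogenous-receptor signalling: CNG-channel HEK 293 cells report cAMP rise by membrane depolarization. After 60 min dye equilibration with 100 uM RO 20-1724, compounds incubated 30 min before bottom-read fluorescence at 590 nm.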
An asterisk follows results filed as active; ? = inconclusive; . = no result shown; [ ] = another dose, or the depositor's remark. An excerpt weighted towards active compounds, which were near 7.4% of everything screened. Unless noted, calls come from the whole dose curve; as a rule, active = well fitted curve in the direction sought with a large enough effect; inconclusive = small, poorly fitted or top-dose-only effect, or another doubt; inactive = no such curve, though single readings can be large; an effect the other way counts as inactive or inconclusive. Potency is the fitted concentration of half-maximal effect.

SMILES	Tau filament bind	ERK AVP block	TSHR agonist	CRE Fsk mod	HEK293 cAMP ctrl
COc1cccc2[nH]c3c(N4CCCCC4)ncnc3c12	7.2%	20µM*	3.4%	?	5.4%
COc1ccc(OC)c(-n2c(SCC(C)=O)nnc2-c2cccc(S(=O)(=O)N(C)C)c2)c1	-4.0%	?	?	8.6%	?
O=c1c2ccccc2oc2nc(-c3ccco3)n(Cc3ccccc3)c(=O)c12	20µM*	-3.6%	-10.6%	?	2.6%
O=C(O)[C@H]1[C@H]2C[C@H]3c4[nH]c5ccccc5c4CCN3C[C@@H]2CC[C@@H]1O	.	6.5%	.	.	.
O=c1/c(=C/c2ccccn2)sc2nc3ccccc3n12	0.501µM*	-17.3%	-0.3%[11.4 µM]	?	5.5%[11.4 µM]
O=C(Nc1ccccc1N1CCN(c2ccccc2)CC1)C1CCCCC1	-13.0%	3.2%	?	-5.1%	7.94µM*
CCc1nc2cc(C)nn2c2nc3ccccc3n12	0.9%	-12.9%	23.6%	3.16µM*	19.5%
Nc1ccc(N=Nc2ccccc2)c(N)c1	1.58µM*	?	?	-9.0%	-48.0%
c1cc(CSc2ncnc3nc[nH]c23)ccn1	-2.4%[11.4 µM]	6.9%[11.5 µM]	0.7%[11.4 µM]	-1.6%[7.6 µM]	12.2%[11.4 µM]
CCc1ccc(C2CC(c3ccccc3)n3ncnc3N2)cc1 (configuration not stated)	-11.6%	31.6µM*	23.4%	5.8%	18.7%
CN(C)c1ncc2nc(CCc3ccccc3)c(=O)n(C3CC3)c2n1	17.2%	-7.1%	?	3.16µM*	?
Brc1ccc2ncnc(Nc3ccc(N4CCOCC4)cc3)c2c1	15.8µM*	?	-27.6%	0.4%	-8.8%
CCCn1c(-c2ccc(F)cc2)nc2c(NCCCN(CC)CC)nc(C)nc21	-8.2%	-3.6%	?	5.5%	?
Cn1c(=O)[nH]c(=O)c2c1nc(N1CCCCC1)n2CCOc1ccccc1	3.0%	?	?	?	?
COc1ccccc1NC(=O)c1oc2ccccc2c1NC(=O)c1cc(OC)c(OC)c(OC)c1	12.8%	20.7%	6.2%	1.26µM*	8.8%
COc1ccc(-c2nc(CSCC(=O)NCc3ccc4c(c3)OCO4)c(C)o2)cc1OC	-10.6%	31.6µM*	8.3%	?	13.6%
COc1ccc(OCc2cccc(C(=O)O)c2)cc1	5.6%	17.0%	3.9%	-11.2%	6.1%
CCCCNc1nc(C)nc2c1nc(-c1ccccc1)n2CCN(C)C	9.1%	-5.4%	?	?	25.1µM*
C[C@@H](C(=O)Nc1ccc2ccccc2c1)[C@H]1C[C@]1(C)[C@H](NC(=O)Oc1ccc(F)cc1)c1ccccc1	23.8%	-11.2%	-0.4%	-8.5%	5.1%
CCOC(=O)c1ccccc1N/C=C1\CCCC1=O	2.3%	5.0%	18.6%	10µM*	43.6%
CCc1c2c(nc3cccc(OC)c13)OC(CC)C2 (configuration not stated)	-4.8%	-6.7%	?	-6.2%	15.8µM*
COC(=O)c1ccccc1Nc1cc(C)nc2nc(C)nn12	19.8%	-16.7%	5.7%	12.6µM*	5.9%
CN(C)S(=O)(=O)c1nc(Cl)c2[nH]cnc2n1	-3.4%[11.4 µM]	-26.4%[11.5 µM]	4.8%[11.4 µM]	6.4%[7.6 µM]	9.6%[11.4 µM]
CC(C)=CCC/C(C)=C/CO/N=C1/[C@H]2O[C@@H]2[C@@H](O)[C@H]2[C@H]1CCn1c(=O)n(-c3ccccc3)c(=O)n12	.	-0.8%[11.5 µM]	-2.6%[11.4 µM]	.	-1.6%[11.4 µM]
Cc1ccc(NC2=CC(=O)CC(c3ccco3)C2)c(N)c1 (configuration not stated)	-29.3%	-14.9%	-7.4%	-7.2%	4.1%
SMILES	Tau filament bind	ERK AVP block	TSHR agonist	CRE Fsk mod	HEK293 cAMP ctrl
C[C@]1(C(=O)NCc2cc(F)cc(C(F)(F)F)c2)C=C[C@@H](Cc2ccccc2)N1C(=O)c1ccccc1	62.5%	30.8%	?	-16.6%	15.8µM*
CCc1nc(NCC2CCCO2)c2oc3ccccc3c2n1 (configuration not stated)	0.9%	-22.9%	24.3%	?	17.1%
N.N.O=C(O)C1(C(=O)O)CCC1.[Pt]	0.6%	-6.2%	?	-6.3%	?
CN(C)c1ccc(-c2ccc3ncnc(NCc4ccccc4)c3c2)cc1	2.51µM*	12.6µM*	?	?	-52.6%
Cc1cccc(C)c1N1C(=O)c2ccccc2C1=O	4.0%	-1.4%	8.2%	8.0%	5.3%
O=S(O)O.O=S(O)O.[Co].[NH2-].[NH2-].[NH2-].[NH2-]	-4.7%[11.4 µM]	-5.5%[11.5 µM]	3.4%[11.4 µM]	-4.4%[7.6 µM]	20.8%[11.4 µM]
